Inconclusive results are not listed. Activity calls are given as the source filed them. How the source made its calls: active means hit-call score of the fitted dose curve at least 0.9, where 1 is the maximum; inconclusive means response in the unintended direction; inactive means score below 0.9. Peptide text beside a SMILES is read from it.
Test: CCTE_Shafer_MEA_acute_LDH: CCTE's Lactate Dehydrogenase Assay for Cytotoxicity in the Neural Acute Assay, Shafer Lab (AID 2284086);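 further: active means LDH release rises above DMSO vehicle level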
Experimental: CCTE_Shafer_MEA_acute assay is conducted using Axion Biosystems 48 well microelectrode array (MEA) plates and Maestro recording system. Each well of the MEA plate contains a grid of 16 microelectrodes embedded in the culture surface. Electrically active cells, such as neurons, can be cultured over the electrodes, and electrical activity in these cells can be recorded extracellularly. The spontaneous firing of neurons is captured from each electrode on a microsecond timescale providing both temporally and spatially precise data. […] The CCTE_Shafer_MEA_acute assay uses primary cultures of rat cortical neurons. As these cultures mature over time, neural networks develop functional activity and form cohesive networks in which electrical activity can be highly coordinated. Baseline 40-minute recordings are made on days post-plating 13 or 15, followed by a secondary 40-minute recording after chemical exposure.CCTE_Shafer_MEA_acute_LDH is a component of the CCTE_Shafer_MEA_acute assay. It measures the lactate dehydrogenase enzyme activity using spectrophotometry.Data from the assay component CCTE_Shafer_MEA_acute_LDH was analyzed into 1 assay endpoint. This assay endpoint, CCTE_Shafer_MEA_acute_LDH, was analyzed in the positive analysis fitting direction relative to DMSO as the negative control and baseline of activity. Using a type of viability reporter, gain-of-signal activity can be used to understand cell viability.
Immediately following the 40 min recording in the presence of compounds, 50 uL of media was removed from each well and transferred to a sterile 96-well plate. This was used to determine LDH released from cells during compound exposure using a kit from Promega where absorbance was determined in a Molecular Devices VersaMax plate reader at 490 nm.

SMILES | outcome
Oc1ccccc1Cc1ccccc1O | inactive
CC(C)C(=O)OCCc1ccccc1 | inactive
CCCC(C)C(=O)OCC (configuration not stated) | inactive
Nc1nc(N)nc(-c2ccccc2)n1 | inactive
c1ccc(Nc2cccc3ccccc23)cc1 | inactive
CC1(C)CC(O)CC(C)(C)N1[O] | inactive
Nc1cccc(N)n1 | inactive
COC(=O)[C@H](Cc1ccccc1)NC(=O)[C@@H](N)CC(=O)O (H-Asp-Phe-OMe) | inactive
CC(CCC(=O)O)(c1ccc(O)cc1)c1ccc(O)cc1 | inactive
Cc1c(C(=O)c2c[nH]n(C)c2=O)ccc(S(C)(=O)=O)c1C1=NOCC1 | inactive
CCCCCCCCCCCC(=O)N(C)CC(=O)O | inactive
CC/C=C\CCOC(=O)c1ccccc1O | inactive

Source: PubChem BioAssay (EPA / NIEHS)
